We go through 19 molecules from PubChem BioAssay (NCI).

The panel holds about 83,000 compounds, 20% with a hit somewhere; the sample as a whole holds those more often.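 Activity criterion: percent growth below 10, measured after cells in 96-well plates were exposed to a single compound concentration for 48 hours.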 A number with no mark means an inactive call. Activity calls are given as the source filed them.

Among the test systems are T-47D breast; BT-549 breast; MDA-MB-435 melanoma; SW-620 colon; MCF7 breast; HCT-116 colon; HCC-2998 colon; KM12 colon.
Common to all, as to experiment: NCI-60 one-dose screen, 48 h (100 = growth as untreated, 0 = no growth, -100 = all killed)
What all share (conditions): 10 µM unless noted

In the case of `COc1ccc2c(Cl)cc(NC(=O)Nc3c(C)cccc3C)nc2c1`, the growth is 62.2% with T-47D breast; 93.8% in the test with BT-549 breast; 83% with MDA-MB-435 melanoma; 85.3% in the test on SW-620 colon; 75.7% with MCF7 breast; 63.8% with HCT-116 colon. Moreover, the values for the growth in the test with HCC-2998 colon and in the test on KM12 colon were 95.3% and 88.8%, respectively.

In the case of `COc1ccc(C(=O)C(=O)c2ccccc2)cc1`, the growth is 104% in the test on T-47D breast; 112% in the test on BT-549 breast; 95.1% in the test with MDA-MB-435 melanoma; 100% in the test on SW-620 colon; 103% in the test with MCF7 breast; 105% in the test on HCT-116 colon. Besides, the growth in the test with KM12 colon is 102%.

Consider `O=C(O)c1ccccc1Cc1ccc2c(c1)CCCC2`, for which the growth with T-47D breast was 113%; in the test on BT-549 breast it was 106%; in the test with MDA-MB-435 melanoma, 115%; in the test with SW-620 colon, 99.5%; in the test with MCF7 breast, 91.7%; with HCT-116 colon it was 104%. For the same molecule, the growth was 115% in the test with HCC-2998 colon and 113% with KM12 colon.

Take `NNC(=O)CCCCl`: the growth with T-47D breast is 100%; with BT-549 breast, 119%; in the test with MDA-MB-435 melanoma, 108%; in the test with SW-620 colon, 105%; in the test with MCF7 breast, 98.4%; with HCT-116 colon, 108%. The growth in the test with KM12 colon was 102%.

As to `CC1CCC(C(C)(C)[N+](C)(C)C)CC1` (centres undefined), the growth with T-47D breast was 98.8%; in the test with BT-549 breast it was 92.6%; with MDA-MB-435 melanoma, 108%; in the test with SW-620 colon it was 105%; in the test on MCF7 breast, 94.4%; in the test with HCT-116 colon, 98.4%. Besides, the growth is 93.7% in the test on HCC-2998 colon and 99.7% in the test with KM12 colon.

On to `CC(=O)NC(CCc1ccc(Cl)c(Cl)c1)c1cccc(O)c(=O)c1` (centres undefined), for which the growth with T-47D breast is 17.7%; with BT-549 breast, 19.3%; in the test with MDA-MB-435 melanoma, 21.5%; in the test on SW-620 colon, 23.8%; with MCF7 breast, 19.3%; with HCT-116 colon, 15.9%. Moreover, the growth in the test on KM12 colon is 18.1%.

On to `Oc1ccc2ccccc2c1CN1CCOCC1`, for which the growth in the test with T-47D breast was 104%; in the test with BT-549 breast, 103%; with MDA-MB-435 melanoma, 112%; with SW-620 colon, 113%; in the test on MCF7 breast it was 106%; in the test on HCT-116 colon it was 103%. In the test with KM12 colon, the growth was 114%.

Regarding `CCCCCCCCCCCCSC1=C(Cl)C(=O)C(OC)=C(OC)C1=O`, the growth is 14.1% with T-47D breast; 58.3% in the test on BT-549 breast; 25.9% in the test on MDA-MB-435 melanoma; 27.5% in the test with SW-620 colon; 6.48% (active) with MCF7 breast; 16% with HCT-116 colon. The growth in the test on KM12 colon is 24.4%.

As to `Cc1cc(Nc2ccc3c(c2)OCO3)c2cc3c(cc2n1)OCO3`, the growth was 44.6% in the test on T-47D breast; 69.8% in the test on BT-549 breast; -68.2% (active) in the test with MDA-MB-435 melanoma; 10.3% in the test with SW-620 colon; 7.08% (active) in the test with MCF7 breast; 23% in the test on HCT-116 colon. For the same molecule, the growth in the test on KM12 colon is 9.98% (active).

As to `Cc1ccc(O)c(N)c1`, the growth in the test with T-47D breast was 92.8%; in the test with BT-549 breast it was 95.2%; in the test with MDA-MB-435 melanoma it was 112%; in the test on SW-620 colon, 121%; in the test with MCF7 breast, 99.9%; in the test on HCT-116 colon, 111%. In addition, the growth with KM12 colon is 110%.

For the molecule `COc1cc(-c2ccc(NC(=O)CC(C)=O)c(OC)c2)ccc1NC(=O)CC(C)=O`, the growth in the test with T-47D breast was 108%; in the test with BT-549 breast, 83.6%; in the test on MDA-MB-435 melanoma it was 105%; with SW-620 colon, 104%; in the test with MCF7 breast it was 106%; in the test on HCT-116 colon it was 105%. Also, in the test on KM12 colon, the growth is 106%.

In the case of `CCOC(=O)c1cc(C)[nH]c(=O)c1C#N`, the growth was 107% with T-47D breast; 92.9% in the test with BT-549 breast; 86% with MDA-MB-435 melanoma; 107% with SW-620 colon; 104% in the test with MCF7 breast; 99.9% in the test with HCT-116 colon. Moreover, the growth with KM12 colon was 103%.

Consider `O=C(NC(=S)N1CC=CCC1)c1ccccc1`, for which the growth with T-47D breast is 110%; in the test on BT-549 breast, 93.6%; in the test on MDA-MB-435 melanoma it was 109%; in the test on SW-620 colon, 103%; with MCF7 breast, 101%; in the test on HCT-116 colon it was 102%. For the same molecule, in the test with KM12 colon, the growth is 112%.

As for `Cc1cc2c(C(C)C)c(O)c(O)c(C=Nc3ccccc3[N+](=O)[O-])c2c(O)c1-c1c(C)cc2c(C(C)C)c(O)c(O)c(C=Nc3ccccc3[N+](=O)[O-])c2c1O`, the growth in the test with T-47D breast is 83.1%; in the test with BT-549 breast, 94%; with MDA-MB-435 melanoma, 109%; in the test on SW-620 colon, 96.3%; in the test with MCF7 breast it was 91.2%; with HCT-116 colon, 73.7%. In addition, in the test with KM12 colon, the growth is 47.7%.

In the case of `c1ccc(Nc2ccccn2)nc1`, the growth in the test with T-47D breast is 84.6%; in the test with BT-549 breast, 108%; in the test with MDA-MB-435 melanoma it was 104%; in the test on SW-620 colon, 108%; with MCF7 breast it was 84.9%; in the test on HCT-116 colon, 99.8%. Also, the growth with KM12 colon was 116%.

As to `CCOC(=O)c1ccc(Nc2sc(C(=O)c3ccc(Br)cc3)c(N)c2C#N)cc1`, the growth in the test with T-47D breast was 28%; in the test on BT-549 breast it was 50.9%; in the test on MDA-MB-435 melanoma it was -61.9% (active); with SW-620 colon it was 25.6%; in the test with MCF7 breast, 9% (active); in the test on HCT-116 colon, 26.9%. Besides, the growth in the test on HCC-2998 colon was 66.1%; with KM12 colon, 21.7%.

For the molecule `Cc1c(Cl)cccc1NC(=S)NC(=O)c1ccccc1`, the growth is 64.8% with T-47D breast; 115% in the test with BT-549 breast; 101% in the test with MDA-MB-435 melanoma; 106% in the test on SW-620 colon; 53.3% in the test with MCF7 breast; 106% with HCT-116 colon. The growth in the test on KM12 colon is 89.6%.

Regarding `C1CCc2onc(-c3noc4c3CCCCC4)c2CC1`, the growth was 101% in the test on T-47D breast; 108% in the test with BT-549 breast; 110% in the test with MDA-MB-435 melanoma; 124% with SW-620 colon; 95.5% with MCF7 breast; 105% with HCT-116 colon. The figures for the growth in the test on HCC-2998 colon and in the test on KM12 colon were 109% and 107%, respectively.

`N#C/C(=C\NC(=S)N=Nc1c(O)[nH]c2ccccc12)c1nc2ccccc2s1`: the growth was 71.6% in the test with T-47D breast; 101% in the test with BT-549 breast; 108% with MDA-MB-435 melanoma; 93% in the test with SW-620 colon; 76% in the test with MCF7 breast; 92.3% with HCT-116 colon. For the same molecule, the growth in the test with HCC-2998 colon is 113%; with KM12 colon, 102%.
